Hits are enriched below; roughly 12% of the tested compounds scored in any of these assays.
JMJD2A Tudor = inhibitors of human JMJD2A Tudor domain; O75164; Potency, µM (series often up to 114 µM), without a hit: at the highest dose activity change, negative = inhibition, usual class: inhibitors; AID 504339; AlphaScreen JMJD2A-Tudor / H3K4me3 peptide binding; 390,000 tested, 4.4% active; further: on the % scale 0 is the no-effect control and ±100 the full control effect; nearly all actives have a fitted effect of over 50% in size
HP1b chromo inh = blocks HP1-beta chromodomain binding to methylated histone tails; 390,000 tested, 0.56% active; AlphaScreen HP1-beta / biotin-H3K9me3 peptide binding; Potency, µM (highest dose often 114 µM), for inactives: top-dose activity change, negative = inhibition, actives largely listed as inhibitors; AID 540317; further: nearly all actives have a fitted effect of over 70% in size
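Compound inhibition of the preformed complex between 50 nM HP1-beta and 50 nM biotinylated H3K9me3 peptide was read by AlphaScreen. Buffer was PBS pH 7.4 with 0.01% Tween-20. Incubations ran 30 min at room temperature, with 10 ug/mL donor/acceptor beads.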
L3MBTL1 inh = L3MBTL1 (human) inhibition; Q9Y468; Potency, µM (highest dose often 57.1 µM), without a hit: at the highest dose activity, negative = inhibition, most hits filed as inhibitors; AlphaScreen L3MBTL1–H3K9me1 peptide binding; AID 485360; 230,000 tested, 0.66% active; further: on the % scale 0 is the no-effect control and ±100 the full control effect; nearly all actives have a fitted effect of over 60% in size
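First, the protein-peptide complex forms for 30 min at room temperature (L3MBTL1 50 nM, biotinylated H3K9me1 peptide 75 nM). Next, compounds are pin-transferred and incubated 30 min. Finally, AlphaScreen beads are added and read after 30 min.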
BAZ2B inh = blocks human BAZ2B; Q9UIF8; AlphaScreen BAZ2B-H3K14Ac peptide displacement; Potency, µM (series often up to 114 µM), inactives show top-dose activity change, negative = inhibition, most hits filed as inhibitors; 360,000 tested, 4.4% active; AID 504333; further: on the % scale 0 is the no-effect control and ±100 the full control effect; nearly all actives have a fitted effect of over 60% in size
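AlphaScreen displacement: compounds (up to 110uM) incubated 30 min at room temperature with a preformed 50 nM BAZ2B/50 nM biotinylated H3K14Ac peptide complex in PBS pH 7.4 with Tween-20. Donor and acceptor beads at 10 ug/mL final added, 20 min light-protected before reading.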
G9a block = G9a (human) methyltransferase inhibition; G9a H3K9 monomethylation, AlphaScreen, 2 h; 350,000 tested, 8.8% active; Potency, µM (series often up to 102 µM), for the others: top-dose activity, negative = inhibition, usual class: inhibitors; further: on the % scale 0 is the no-effect control and ±100 the full control effect; nearly all actives have a fitted effect of over 75% in size
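G9a (20 nM) was preincubated 15 min with compound, then reacted 2 h at room temperature with 500 nM biotin-H3K9 peptide and 20 µM SAM. Monomethyl-H3K9 detected by AlphaScreen using anti-H3K9me1 antibody.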
Sfp PPTase inh = blocks B. subtilis Sfp PPTase activity; Potency, µM, for inactives: largest response in the series, negative = inhibition, hits mostly inhibitors; 310,000 tested, 3.5% active; Biochemical Sfp PPTase activity, qHTS; AID 1490;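 further: the enzyme is Sfp with the accession as filed and its product quenches rhodamine fluorescence; 0% = enzyme reaction without inhibitor and -100% = no enzyme wells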
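After 15 min at room temperature with compound, 15 nM Sfp received 5 uM rhodamine-CoA plus 12.5 uM BHQ-2-ybbR (50 mM Hepes pH 7.6, 10 mM MgCl2). Rate came from the fluorescence difference over 30 min, ex 525/em 598 nm.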
* hit, by the source's call; ? = inconclusive; . = not tested or not shown; [ ] = another dose, or the depositor's remark. The call rests on the fitted dose curve; in most records, active means well fitted curve in the direction sought with a large enough effect; inconclusive means small, poorly fitted or top-dose-only effect, or another doubt; inactive means no such curve, though single readings can be large; an effect the other way counts as inactive or inconclusive. Potency means the concentration at half of the fitted maximal effect.

SMILES	JMJD2A Tudor	HP1b chromo inh	L3MBTL1 inh	BAZ2B inh	G9a block	Sfp PPTase inh
COc1ccc(OC)c(NC(=O)N2CC3CCCN3c3ccccc32)c1 (stereo not drawn)	40µM*	?	.	20µM*	18µM*	.
Cc1cc(C)c2ccc(/C=N/O)nc2c1O	-19%	32%	.	-7%	-6%	10%
Cc1ccc(S(=O)(=O)NNC(=O)Nc2cccc(C)c2C)c(C)c1	-5%	33%	.	0%	21%	14%
CCc1c(C)c(C#N)c2[nH]c3ccccc3n2c1=S	5.6µM*	20µM*	-19%	35µM*	.	79µM*
O=C(c1ccccc1)c1ccc(OCCCN2CCCCC2)cc1	7.9µM*	-35%	.	32µM*	8.9µM*	?
COc1ccc(CC(=O)NCCc2csc3nc(-c4ccccc4F)nn23)cc1	-20%	19%[57 µM]	.	-2%	-1%[59 µM]	.
CO[C@H]1[C@@H](OC(N)=O)[C@H](O)[C@@H](Oc2ccc3c(O)c(NC(=O)c4ccc(O)c(CC=C(C)C)c4)c(=O)oc3c2C)OC1(C)C	.	.	.	.	35%[21.5 µM]	16%
COC(=O)c1ccc(SC2CCCCC2)c([N+](=O)[O-])c1	?	-21%	-11%	?	16µM*	0%
Cc1cc(C)c2c(=O)n(CC(=O)NC3CCCC3)sc2n1	2.2µM*	8.9µM*	-1%	79µM*	0.5µM*	2.8µM*
CCN(CC)S(=O)(=O)c1ccc(OC)c(NC(=O)c2ccc([N+](=O)[O-])cc2)c1	-6%[11.4 µM]	-21%	.	10%	-5%	8%
COc1ccc(-c2ccc(C(C)=O)cc2)cc1C1C2C=CCCC2(C)C(=O)N1Cc1ccccc1 (stereo not drawn)	?	-6%	.	.	.	45µM*
CC(c1ccncn1)N(C)Cc1nc(-c2ccc(C(F)(F)F)cc2)no1 (stereo not drawn)	5%	40%	-6%	39%	15%	14%
CC(C)(C)n1cnc2cc(NC(=O)c3cccs3)ccc21	-14%	38%	-1%	-20%	40µM*	-7%
S=c1[nH]nc(C2CCCCC2)n1/N=C/C(Cl)=C\c1ccccc1	?	-9%	0%	-3%	25µM*	3%
Cc1ccc(S(=O)(=O)NC(=O)NN2CC3CCCC3C2)cc1 (stereo not drawn)	89µM*	73%	.	?	7%[2.33 µM]	?
COc1ccc(NC(=O)CSc2nc(-c3ccccc3)nc3cc(=O)[nH]n23)cc1	-23%	33%	.	-37%	17%[59 µM]	.
COc1ccc(-c2nnc3ccc(SC(C(C)=O)C(C)=O)nn23)cc1OC	20µM*	-1%	2%	.	2.2µM*	-28%
Cc1ccc(-c2nc3ccccc3c(=O)n2O)cc1	35µM*	18%	.	?	32µM*	-14%
CC(=O)C1=C(C)OC(N)=C(C#N)C1c1cc2cccc(C)c2nc1Cl (stereo not drawn)	-19%	38%	1%	5%[57.1 µM]	?	-17%
O=C(NCc1ccccc1Cl)C1CCCN(c2ncnc3onc(-c4ccc(F)cc4)c23)C1 (stereo not drawn)	-24%	14%	.	8%[57.1 µM]	-7%[59 µM]	.
COc1cc(/C=C(/C(=O)O)c2ccc(-c3ccccc3)cc2)cc(OC)c1OC	-29%	-13%	.	-20%	-12%	9%
Brc1cc2c(cc1/C=N/Nc1nc(N3CCOCC3)nc(N3CCOCC3)n1)OCO2	-5%	15%	-10%	0%	7%[59 µM]	4%
CC(C)CCn1nnnc1C(c1ccc(N(C)C)cc1)N1CCN(C(=O)c2ccco2)CC1 (stereo not drawn)	?	-20%	-8%	?	50µM*	-6%
CC(=O)Nc1ccc(C2Nc3ccccc3C(=O)N2C2CCCCC2)cc1 (stereo not drawn)	-9%	23%	-6%	.	-8%[59 µM]	12%

High-throughput results: PubChem, National Center for Advancing Translational Sciences (NCATS)
